HCV inhibitor = inhibitors of hepatitis C virus infection | Potency, µM (highest dose often 41.8 µM), hits mostly inhibitors | actives 3.4% (n = 340,000) | Huh7.5.1 HCVcc-Cre infection, luciferase reporter, 44 h; active = well fitted inhibition curve with a large enough effect; inconclusive = small, poorly fitted or top-dose-only effect, or another doubt; inactive = no such curve, though single readings can be large or run the other way
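Seed cells (1,000/well) for 4 h; treat with compound and infect with HCVcc-Cre, moi about 0.5. Incubate 44 h, then detect luciferase activity.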
Lassa entry inh = blocks Lassa virus binding to or entry into cells. Lassa virus pseudotype entry inhibition, cell reporter. actives 1.2% (n = 300,000). Potency, µM (top dose mostly 37.9 µM), most hits filed as inhibitors; calls by dose curve; tested in HEK293 cells; note: nearly all actives have a fitted effect of over 50% in size
Marburg entry inh = Marburg virus entry inhibition; Marburg virus pseudotyped entry inhibition, cell reporter; Potency, µM (titrated, usually from 37.8 µM), usual class: inhibitors; actives 1.8% (n = 300,000); AID 540276; calls by dose curve; tested in HEK293 cells
HCMV inh = blocks human cytomegalovirus replication; HFF cells, HCMV-luciferase reporter, 72 h; hits give low values; activity change, negative = inhibition, % at 57.5 µM; actives 4.5% (n = 410,000); AID 1259415; in the data active = activity change below about -60%; inconclusive = no clear call, values can overlap the other calls; inactive = above about -39%
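Steps: HFFs plated, 16 h 37C; compounds added; HCMV-luciferase added to MOI 1 PFU/cell; 72 h 37C; OneGlo reagent, 5 min room temperature; luminescence read, normalized to controls.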
FMDV inh = foot and mouth disease virus antiviral activity; Potency, µM (series often up to 57.9 µM), actives largely listed as inhibitors; FMDV antiviral cell-based qHTS; actives 1.2% (n = 410,000); calls by dose curve; tested in HEK293T cells; note: read-out not given here; nearly all actives have a fitted effect of over 45% in size
SARS PLpro yeast = inhibitors of SARS-CoV papain-like protease in yeast; S. cerevisiae expressing SARS-CoV PLpro, growth rescue; Potency, µM (top dose mostly 32.9 µM), most hits filed as activators; actives 0.19% (n = 330,000); calls by dose curve; note: nearly all actives have a fitted effect of over 55% in size
Of the large screens only hits and unclear results are named; the others gave an inactive call. Hits are enriched below; roughly 8% of the tested compounds scored in any of these assays.

NC(=O)c1nsc(C(=O)N(c2ccccc2)C(C(=O)NCc2ccc(F)cc2)c2ccco2)c1N (centres undefined)	HCV inhibitor inconclusive, Lassa entry inh inconclusive, Marburg entry inh inconclusive, HCMV inh inconclusive
CCOc1ccccc1C(=O)NC1(C(F)(F)F)C(=O)Nc2c1c(=O)[nH]c(=O)n2-c1ccccc1 (centres undefined)	Marburg entry inh inconclusive, FMDV inh inconclusive (no result: HCV inhibitor, SARS PLpro yeast)
COc1ccccc1N1CCN(C(=O)c2cccc(S(=O)(=O)N3c4ccccc4CC3C)c2)CC1 (centres undefined)	HCV inhibitor 10µM, Lassa entry inh inconclusive, Marburg entry inh inconclusive (no result: SARS PLpro yeast)
O=C(Nc1nc2ccccc2[nH]1)c1ccc(S(=O)(=O)N2CCOCC2)cc1	none (no result: Lassa entry inh, Marburg entry inh)
COc1cccc(OC)c1OC(=O)/C=C/c1ccc(C)o1	none
Cc1cnc(SCC2CCCO2)nc1C1CCCN(C(=O)C2=NNC(=O)CC2)C1 (centres undefined)	none (no result: HCV inhibitor, Lassa entry inh, Marburg entry inh, HCMV inh, SARS PLpro yeast)
CCOC(=O)Cn1c(S(=O)(=O)Cc2ccccc2)nc2ccccc21	none
O=C(NCC1CCN(S(=O)(=O)c2ccccc2)CC1)Nc1ccccc1	Lassa entry inh inconclusive
COc1cccc(-c2nn(C)c3sc(C(=O)N4CCN(c5cccc(C)c5)C(C)C4)cc23)c1 (centres undefined)	Lassa entry inh inconclusive (no result: HCV inhibitor, SARS PLpro yeast)
CC(=O)NC(=S)Nc1ccc(S(=O)(=O)N(C)Cc2ccccc2)cc1	FMDV inh 22µM
Cc1cccc(CSc2nc3c(c(-c4cccs4)c2C#N)CN(C)CC3)c1	HCV inhibitor inconclusive, Lassa entry inh inconclusive, Marburg entry inh inconclusive
CCCCC[C@@H](/C=C/C1C(=O)C=C[C@H]1C/C=C\CCCC(=O)OC)OC(C)=O (some centres undefined)	FMDV inh 28µM (no result: Lassa entry inh, Marburg entry inh, SARS PLpro yeast)
CN1CCN(C(=O)c2cnn3c(C(F)(F)F)cc(-c4cccs4)nc23)CC1	none
Cc1cccc(C)c1OCC(=O)Nc1cccc(NC(=O)c2ccco2)c1	HCV inhibitor 11µM, Lassa entry inh inconclusive, Marburg entry inh inconclusive
O=C(Cc1cccc2ccccc12)N1CCN(c2ncccn2)CC1	none
CC(C)c1ccc(C(=O)NCCCN2CCOCC2)cc1	none (no result: Lassa entry inh, Marburg entry inh)
CN(Cc1ccccc1)C(=O)c1cccc(NC(=O)Cc2ccc(NC(=O)C3CCN(C(=O)CCc4ccccc4)CC3)cc2)c1	HCV inhibitor 2.24µM, HCMV inh -91.3, FMDV inh 17.8µM (no result: Lassa entry inh, Marburg entry inh, SARS PLpro yeast)
COc1ccc(N(C(=O)c2snc(C(N)=O)c2N)C(C(=O)NCc2ccccc2)c2ccc(O)cc2)cc1 (centres undefined)	HCV inhibitor inconclusive, Lassa entry inh 0.731µM
Cc1cc2ccccc2c(=O)n1CC(=O)N(C)c1ccc(F)cc1	HCMV inh -103.0
O=C(CC(=O)c1ccccn1)c1ccccc1	HCV inhibitor inconclusive, Lassa entry inh inconclusive, Marburg entry inh inconclusive (no result: SARS PLpro yeast)
O=C(NNC(=O)c1ccccc1O)c1ccc(S(=O)(=O)Nc2ccccc2F)cc1	HCV inhibitor 16µM
COc1ccc(-c2n[nH]c3c2C(c2ccc(OC)c(OC)c2)N(c2ccccc2)C3=O)cc1 (centres undefined)	Lassa entry inh inconclusive, Marburg entry inh 7.3µM, FMDV inh inconclusive
C#CCn1c(S(=O)(=O)Cc2ccc(OC)cc2)nc(-c2ccccc2)c1-c1ccccc1	Lassa entry inh inconclusive, Marburg entry inh 4.1µM
O=C1/C(=C\c2ccc(C(F)(F)F)cc2)CSc2sccc21	none (no result: Lassa entry inh, Marburg entry inh)
C/C(N)=C(/C#N)C(=O)CSc1nc2ccccc2c(=O)n1Cc1ccc(C)cc1	Lassa entry inh inconclusive, Marburg entry inh inconclusive, HCMV inh inconclusive
COc1ccc(CN=C(N)N=C(N)N)cc1Cl	HCV inhibitor inconclusive, Lassa entry inh inconclusive, HCMV inh inconclusive
Cc1c(C(=O)NCc2ccc3c(c2)OCO3)cnn1-c1ncc2c(n1)-c1ccccc1CC2	none (no result: HCV inhibitor, Lassa entry inh, Marburg entry inh, HCMV inh, SARS PLpro yeast)
S=C(NCc1ccc(Cl)cc1)Nc1ccncc1	HCV inhibitor 6.3µM, HCMV inh inconclusive (no result: Lassa entry inh, Marburg entry inh)
CC1CC(C)CN(S(=O)(=O)c2ccc(Oc3ccc([N+](=O)[O-])cc3)cc2)C1 (centres undefined)	HCV inhibitor inconclusive, Marburg entry inh inconclusive, HCMV inh -72, FMDV inh inconclusive, SARS PLpro yeast inconclusive
Cc1nc2ccccn2c1-c1ccnn1S(=O)(=O)c1ccc(F)cc1	HCV inhibitor inconclusive, HCMV inh -94.3, FMDV inh inconclusive (no result: Lassa entry inh, Marburg entry inh)
Clc1ccc(-c2c[n+](Cc3cccc(Cl)c3)c3n2CCC3)cc1	HCMV inh -94
O=C1c2ccccc2C(=O)c2[nH]cnc21	none (no result: Lassa entry inh, Marburg entry inh)
CCC(C)C(NC(N)=O)C(=O)Nc1ccc(S(=O)(=O)Nc2ccc(OC)cc2)cc1 (centres undefined)	Marburg entry inh inconclusive, HCMV inh -102
O=C(NC(C(=O)N/N=C/c1c2ccccc2cc2ccccc12)c1n[nH]c(=O)c2ccccc12)c1ccccc1 (centres undefined)	HCV inhibitor 2.51µM, Marburg entry inh inconclusive, SARS PLpro yeast inconclusive
Cc1cc(C(=O)CCC(=O)NCC2COc3ccccc3O2)c(C)s1 (centres undefined)	none
Cc1cc(C)n(-c2nc3ccccc3nc2N2CCN(C(=O)c3ccc(F)cc3)CC2)n1	Lassa entry inh inconclusive, HCMV inh -79.5
Cc1ccccc1NC(=O)c1onc2c1CCCC2	Lassa entry inh inconclusive
CC1(C(=O)NS(=O)(=O)c2ccccc2Cl)CCN1C(=O)COc1ccc(Cl)cc1 (centres undefined)	none (no result: HCV inhibitor, Lassa entry inh, Marburg entry inh, SARS PLpro yeast)
CCC1CN(Cc2cn[nH]c2-c2ccc(OC)cc2)Cc2cc(OC)ccc2O1 (centres undefined)	none (no result: HCV inhibitor, Lassa entry inh, Marburg entry inh, HCMV inh, SARS PLpro yeast)
N#Cc1cccc(NC(=O)c2ccccc2C(=O)O)c1	none
O=C(Oc1ccc([N+](=O)[O-])cc1)C1CC(=O)N(c2ccc3c(c2)OCCO3)C1 (centres undefined)	HCMV inh -100
COC(=O)c1ccc(N2C(c3ccsc3)=Cc3cc4c(cc3C2CC(=O)c2ccco2)OCO4)cc1 (centres undefined)	HCMV inh -69.5 (no result: HCV inhibitor, Lassa entry inh, Marburg entry inh, SARS PLpro yeast)
CC1(C)CC2CC(C)(CN2S(=O)(=O)c2ccc(C(=O)Nc3cccc(S(=O)(=O)N4CCOCC4)c3)cc2)C1 (centres undefined)	HCV inhibitor 11µM, Lassa entry inh inconclusive, Marburg entry inh 5.2µM, HCMV inh -92, FMDV inh inconclusive
COc1ccc(N2CCN(C(=O)Cn3nc(Cc4cccnc4)c4ccccc4c3=O)CC2)cc1	HCMV inh inconclusive (no result: HCV inhibitor, SARS PLpro yeast)
O=C(COc1ccc(Cl)cc1)Nc1cc(NC(=O)COc2ccc(Cl)cc2)cc(C(=O)O)c1	none (no result: Lassa entry inh, Marburg entry inh)
COc1cccc(Cc2nc3cccnc3n2C2CCN(Cc3ccc(C)s3)CC2)c1	none (no result: HCV inhibitor, Lassa entry inh, Marburg entry inh, HCMV inh, SARS PLpro yeast)
CC(C)SCC(=O)Nc1ncc2c(n1)-c1ccccc1CC2	HCV inhibitor inconclusive, Lassa entry inh inconclusive, HCMV inh -64
CCSc1oc(-c2ccc(F)cc2)nc1S(=O)(=O)c1ccc(C)cc1	HCMV inh -65 (no result: HCV inhibitor, SARS PLpro yeast)
O=C(Cn1cnc2c(NCc3ccccc3)ncnc21)NCCCc1ccccc1	HCV inhibitor inconclusive (no result: Lassa entry inh, Marburg entry inh)
C#CCN1C(=O)[C@@]2(CC(C)=CC[C@@H](C)O2)c2ccccc21	none (no result: HCV inhibitor, Lassa entry inh, HCMV inh, FMDV inh, SARS PLpro yeast)
Cn1ccc2cc(-c3ccc4ncnc(NCc5cccnc5)c4c3)ccc21	none (no result: HCV inhibitor, Lassa entry inh, Marburg entry inh, HCMV inh, FMDV inh)
COc1cccc(OC)c1OCCN1CCC(C(=O)NC(c2ccc3c(c2)OCO3)c2ccccn2)CC1 (centres undefined)	HCMV inh -61 (no result: HCV inhibitor, Lassa entry inh, Marburg entry inh, SARS PLpro yeast)
Cc1nc2cc(NC(=O)[C@@H]3C[C@@H](Sc4ccccn4)CN3C3CCCCCC3)ccc2s1	none (no result: HCV inhibitor, Lassa entry inh, Marburg entry inh, HCMV inh, SARS PLpro yeast)
